# Laboratory results from PubChem BioAssay (NCATS).
# Records with an inconclusive call do not appear. Where a call stands in place of a potency, no number is given. A number with no mark means an inactive call. Calls of active or inactive are those of the source. Calls come from the whole dose curve; as a rule, active = well fitted curve in the direction sought with a large enough effect; inconclusive = small, poorly fitted or top-dose-only effect, or another doubt; inactive = no such curve, though single readings can be large; an effect the other way counts as inactive or inconclusive.
# System: not listed separately
# Assay: Primary qHTS for inhibitors of La Crosse Virus (LACV) - induced cell death in SH-SY5Y cells (AID 1508616);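 note: top concentration of the series differs between compounds; higher means more rescue of cells from virus-induced death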
# Settings: SH-SY5Y LACV cytopathicity rescue, ATP luminescence, 6 d; series mostly up to 9.63 µM
# How it was run: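 Protection against LACV-induced cell death is scored in SH-SY5Y cells exposed to compounds and virus (0.01 MOI) for 6 days. Data normalized to virus-infected DMSO wells and virus-free DMSO wells.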
row,Compound,Potency
1,OC[C@H]1O[C@@H](n2cnc3c(NC4CCCC4)ncnc32)[C@H](O)[C@@H]1O,inactive
2,O=Cc1ccc(O)c(O)c1O,inactive
3,CCCCCCCCCCCCCCCCCC(=O)OC(CC(=O)O)C[N+](C)(C)C (stereo not drawn),inactive
4,CC(C)Cc1ccc([C@H](C)C(=O)O)cc1,inactive
5,CC1(C)S[C@@H]2[C@H](NC(=O)[C@H](N)c3ccccc3)C(=O)N2[C@H]1C(=O)O,inactive
6,CN(C)CCC(c1ccc(Cl)cc1)c1ccccn1 (stereo not drawn),inactive
7,Brc1c(Br)c(Br)c2n[nH]nc2c1Br,inactive
8,O=C(O)CCCC[C@@H]1CCSS1,inactive
9,CN1C2CC(OC(=O)[C@H](CO)c3ccccc3)CC1C1OC12 (stereo partly drawn),inactive
10,Clc1ccc(N2CCN(Cc3cc4ccccn4n3)CC2)cc1,inactive
11,NO,inactive
12,Nc1nc(SCc2ccc([N+](=O)[O-])cc2)c2ncn([C@@H]3O[C@H](CO)[C@@H](O)[C@H]3O)c2n1,inactive
13,CC(C)NCC(O)COc1cccc2ccccc12 (stereo not drawn),inactive
14,O=C1NC(=O)/C(=C/c2ccc3nccnc3c2)S1,inactive

# Molecular target: Calcium and integrin-binding protein 1 (Homo sapiens) (UniProt Q99828)
# Sequence (Q99828 whole entry, looked up): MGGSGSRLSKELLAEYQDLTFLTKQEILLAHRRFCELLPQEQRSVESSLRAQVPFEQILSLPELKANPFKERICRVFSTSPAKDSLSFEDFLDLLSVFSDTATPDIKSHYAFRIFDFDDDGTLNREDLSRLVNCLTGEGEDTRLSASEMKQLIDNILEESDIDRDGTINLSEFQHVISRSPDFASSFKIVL
# Assay: Validation qHTS for Identification of Calcium Integrin Binding protein 1 (CIB1) Competitor (AID 1508618)
# Settings: CIB1-GST / FITC-alphaIIb peptide fluorescence polarization; series mostly up to 114 µM
# How it was run: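 Fluorescence polarization with 1 uM CIB1-GST and 100 nM FITC-alphaIIb peptide in HEPES pH 7.4, NaCl, 5 mM CaCl2, Tween20. Compounds at up to 114 uM final, preincubated with protein 15 min; read after 15 min more at RT.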
row,Compound,outcome
1,O=C(Nc1ccc2c(c1)CCN(Cc1ncn[nH]1)C2)c1ccccc1-c1ccc(C(F)(F)F)cc1,inactive
2,COC(=O)C1=C(C)NC(C)=C(C(=O)OC)C1c1cccc(NC(=O)NCCCN2CCC(c3cccc(OC)c3)CC2)c1,inactive
3,COc1ccc(/C=C/c2nc(NCCCN(C)C)c3ccccc3n2)cc1,inactive
4,CCCC(CCC)C(=O)OC1CC2CCC(C1)[N+]2(C)C (stereo not drawn),inactive
5,O=C(Nc1ccccc1)c1cc([N+](=O)[O-])ccc1Cl,inactive
6,O=C(Nc1ccc2[nH]ncc2c1)C1CCC1,inactive
7,Fc1ccc2[nH]c(CN3CCN(c4ccccn4)CC3)cc2c1,inactive
8,CCCCN(CC)c1nc(C)nc2c1c(C)cn2-c1c(C)cc(C)cc1C,inactive
9,O=C(O)CNC(=O)C(CS)Cc1ccccc1 (stereo not drawn),inactive
10,C[N+]1(C)C2CC(OC(=O)[C@H](CO)c3ccccc3)CC1C1OC12 (stereo partly drawn),inactive
11,CN(CCCOc1ccc(Cc2ccccc2)cc1)CCC(=O)O,inactive
12,O=C(c1ccc(Cl)cc1)N1CCN(c2ccc([N+](=O)[O-])c3ncccc23)CC1,inactive
13,NCCSSCCN,inactive
14,CC[C@H]1OC(=O)[C@H](C)C(O[C@H]2C[C@@](C)(OC)[C@@H](O)[C@H](C)O2)[C@H](C)[C@@H](OC2O[C@H](C)C[C@H](N(C)C)[C@H]2O)[C@](C)(O)C[C@@H](C)CN(C)[C@H](C)[C@@H](O)[C@]1(C)O (stereo partly drawn),inactive
15,CCNc1nc2c(ncn2[C@H]2C[C@H](O)[C@@H](CO)O2)c(=O)[nH]1,inactive
16,N[C@H](CCCP(=O)(O)O)C(=O)O,inactive
17,CS(=O)(=O)c1ccc(-n2nc(C(F)(F)F)cc2-c2ccc(F)cc2)cc1,inactive
18,COCCOc1cc2nc[nH]c(=O)c2cc1OCCOC,inactive
19,CN(C)C(N)=NCCC[C@H](N)C(=O)O,inactive
20,CCNC(=O)[C@H]1O[C@@H](n2cnc3c(N)nc(NCCc4ccc(CCC(=O)O)cc4)nc32)[C@H](O)C1O (stereo partly drawn),inactive
21,Nc1nc2c(ncn2[C@@H]2O[C@H](CO)[C@@H](O)[C@@H]2O)c(=O)[nH]1,inactive
22,CCN(CC)CCCCNc1ncc2cc(-c3c(Cl)cccc3Cl)c(NC(=O)NC(C)(C)C)nc2n1,inactive
23,Cn1c(=O)c(-c2c(Cl)cccc2Cl)cc2cnc(Nc3ccc(N4CCOCC4)cc3)nc21,inactive

# Molecular target: Calcium and integrin-binding protein 1 (Homo sapiens) (UniProt Q99828)
# Assay: Primary qHTS for Identification of Calcium Integrin Binding Protein 1 (CIB1) Competitor (AID 1508620);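 note: GST tagged CIB1 binding a fluorescein labelled alphaIIb integrin peptide tracer; top concentration of the series differs between compounds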
# Settings: CIB1-GST / FITC-alphaIIb peptide fluorescence polarization; series mostly up to 114 µM
# How it was run: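 Fluorescence polarization competition: CIB1-GST (1 uM final) preincubated with compound 15 min at room temperature, then FITC-labeled alphaIIb peptide (100 nM final) added for another 15 min. Polarization read at Ex 480/Em 540.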
row,Compound,Potency
1,O=C(Nc1ccc2c(c1)CCN(Cc1ncn[nH]1)C2)c1ccccc1-c1ccc(C(F)(F)F)cc1,inactive
2,COC(=O)C1=C(C)NC(C)=C(C(=O)OC)C1c1cccc(NC(=O)NCCCN2CCC(c3cccc(OC)c3)CC2)c1,inactive
3,O=C(Nc1ccc2[nH]ncc2c1)C1CCC1,inactive
4,Fc1ccc2[nH]c(CN3CCN(c4ccccn4)CC3)cc2c1,inactive
5,CCCCN(CC)c1nc(C)nc2c1c(C)cn2-c1c(C)cc(C)cc1C,inactive
6,CN(CCCOc1ccc(Cc2ccccc2)cc1)CCC(=O)O,inactive
7,CCNc1nc2c(ncn2[C@H]2C[C@H](O)[C@@H](CO)O2)c(=O)[nH]1,inactive
8,CS(=O)(=O)c1ccc(-n2nc(C(F)(F)F)cc2-c2ccc(F)cc2)cc1,inactive
9,CCN(CC)CCCCNc1ncc2cc(-c3c(Cl)cccc3Cl)c(NC(=O)NC(C)(C)C)nc2n1,inactive

# System: not listed separately
# Assay: Cell Viability qHTS for small molecule stabilizers of the endoplasmic reticulum resident proteome (AID 1508629);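 note: human SH-SY5Y neuroblastoma cells carrying the GLuc-SERCaMP reporter; compound exposure about 46 h in total before the viability read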
# Settings: cell viability counter-screen, 100 nM thapsigargin for final 4 h
row,Compound,max response [%]
1,O=C(Nc1ccccc1)c1cc([N+](=O)[O-])ccc1Cl,-26.2
2,C[N+]1(C)C2CC(OC(=O)[C@H](CO)c3ccccc3)CC1C1OC12 (stereo partly drawn),12
3,O=C(c1ccc(Cl)cc1)N1CCN(c2ccc([N+](=O)[O-])c3ncccc23)CC1,3.83

# System: not listed separately
# Assay: Primary qHTS for small molecule stabilizers of the endoplasmic reticulum resident proteome: Secreted ER Calcium Modulated Protein (SERCaMP) assay (AID 1508630)
# Settings: SH-SY5Y GLuc-SERCaMP (Gaussia luciferase released on ER calcium loss) secretion, thapsigargin, luminescence; series mostly up to 38.4 µM
# How it was run: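 GLuc-SERCaMP-expressing SH-SY5Y cells, pretreated 16 h with compound, are challenged with thapsigargin to empty ER calcium stores; after 4 h, coelenterazine is added directly to the medium and luminescence is imaged.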
row,Compound,Potency
1,OC[C@H]1O[C@@H](n2cnc3c(NC4CCCC4)ncnc32)[C@H](O)[C@@H]1O,inactive
2,CCCCCCCCCCCCCCCCCC(=O)OC(CC(=O)O)C[N+](C)(C)C (stereo not drawn),inactive
3,O=C(Nc1ccccc1)c1cc([N+](=O)[O-])ccc1Cl,inactive
4,CC(C)Cc1ccc([C@H](C)C(=O)O)cc1,inactive
5,O=C(O)CNC(=O)C(CS)Cc1ccccc1 (stereo not drawn),inactive
6,CN(C)CCC(c1ccc(Cl)cc1)c1ccccn1 (stereo not drawn),inactive
7,Brc1c(Br)c(Br)c2n[nH]nc2c1Br,inactive
8,NCCSSCCN,inactive
9,O=C(O)CCCC[C@@H]1CCSS1,inactive
10,N[C@H](CCCP(=O)(O)O)C(=O)O,inactive
11,Clc1ccc(N2CCN(Cc3cc4ccccn4n3)CC2)cc1,inactive
12,CN(C)C(N)=NCCC[C@H](N)C(=O)O,inactive
13,NO,inactive
14,Nc1nc(SCc2ccc([N+](=O)[O-])cc2)c2ncn([C@@H]3O[C@H](CO)[C@@H](O)[C@H]3O)c2n1,inactive
